# According to PubChem BioAssay AID720700 (The Scripps Research Institute Molecular Screening Center, 2013):
# Screen size: about 370,000 compounds; about 3,100 (0.84%) were called active. Cut-off read from the data, not from the text of the source: active = inhibition above about 9.5%; inactive = the rest. For the sample, actives were picked, then their nearest neighbours and some compounds at random.
# Molecular target: 1-phosphatidylinositol 4,5-bisphosphate phosphodiesterase gamma-1 (Homo sapiens) (UniProt P19174)
# Assay: PLC-gamma1 enzyme inhibitors, primary screen, biochemical, fluorescence, purified enzyme (AID 720700)
# Settings: purified PLC-gamma1, fluorogenic substrate, at 12.2 µM, active compounds read high
# Sequence of 1-phosphatidylinositol 4,5-bisphosphate phosphodiesterase gamma-1 (Homo sapiens) (P19174 whole entry, looked up): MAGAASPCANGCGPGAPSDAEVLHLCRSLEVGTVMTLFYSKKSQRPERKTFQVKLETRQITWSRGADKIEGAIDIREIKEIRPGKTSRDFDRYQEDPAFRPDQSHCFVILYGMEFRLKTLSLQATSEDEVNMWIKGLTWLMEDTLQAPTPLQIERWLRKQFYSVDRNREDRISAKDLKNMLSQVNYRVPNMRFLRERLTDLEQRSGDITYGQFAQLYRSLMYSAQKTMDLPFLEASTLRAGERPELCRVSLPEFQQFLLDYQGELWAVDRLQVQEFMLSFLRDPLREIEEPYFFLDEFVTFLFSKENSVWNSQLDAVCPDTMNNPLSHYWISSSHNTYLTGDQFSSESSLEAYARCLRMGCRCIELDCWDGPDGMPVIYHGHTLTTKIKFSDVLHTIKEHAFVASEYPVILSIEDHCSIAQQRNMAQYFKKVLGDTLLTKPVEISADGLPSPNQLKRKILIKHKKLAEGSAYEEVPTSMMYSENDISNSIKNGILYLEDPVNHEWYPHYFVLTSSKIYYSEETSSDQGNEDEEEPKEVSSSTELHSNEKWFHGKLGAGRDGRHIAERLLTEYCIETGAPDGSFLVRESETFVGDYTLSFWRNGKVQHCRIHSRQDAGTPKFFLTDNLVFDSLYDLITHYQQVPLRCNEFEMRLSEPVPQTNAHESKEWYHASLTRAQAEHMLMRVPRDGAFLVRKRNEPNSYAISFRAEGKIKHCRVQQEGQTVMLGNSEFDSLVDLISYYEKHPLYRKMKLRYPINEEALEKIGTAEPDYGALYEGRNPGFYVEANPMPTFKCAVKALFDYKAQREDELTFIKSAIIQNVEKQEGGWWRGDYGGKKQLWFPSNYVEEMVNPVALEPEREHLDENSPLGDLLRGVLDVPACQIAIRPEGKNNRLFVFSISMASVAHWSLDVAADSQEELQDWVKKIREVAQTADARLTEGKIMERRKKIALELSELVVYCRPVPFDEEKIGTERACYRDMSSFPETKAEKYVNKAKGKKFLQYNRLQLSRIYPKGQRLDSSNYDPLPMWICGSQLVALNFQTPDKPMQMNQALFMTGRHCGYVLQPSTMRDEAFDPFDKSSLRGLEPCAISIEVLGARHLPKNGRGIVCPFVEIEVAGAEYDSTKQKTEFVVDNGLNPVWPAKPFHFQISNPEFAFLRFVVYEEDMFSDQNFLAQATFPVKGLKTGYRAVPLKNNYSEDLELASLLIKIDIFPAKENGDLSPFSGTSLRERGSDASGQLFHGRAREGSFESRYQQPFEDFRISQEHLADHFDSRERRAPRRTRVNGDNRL
row,Structure (SMILES),inhibition
1,COc1ccc2[nH]c3c(c2c1)CCN1C(=O)C(CC(=O)NCCc2ccccn2)C[C@H](C(=O)N2CCOCC2)[C@@]31C (stereo partly drawn),0.01% (inactive)
2,COc1ccc(/C=C2\N=C3CCCN3C2=O)cc1,10.5% (active)
3,CC(=O)O[C@@]1(C(C)=O)CCC2[C@H]3C=C(C)C4=CC(=O)CC[C@@]4(C)C3CC[C@]21C (stereo partly drawn),-2.78% (inactive)
4,COc1ccc(C2C(C(C)=O)=C(O)C(=O)N2CCc2c[nH]c3ccccc23)cc1 (stereo not drawn),0.47% (inactive)
5,Cc1cc(NC(=O)c2ccccc2C)no1,3.09% (inactive)
6,CCN1CCN(C(=O)c2ccccc2N(C)S(=O)(=O)c2ccc(C)cc2)CC1,2.78% (inactive)
7,Cc1ccc(-n2ncc3c2CC(C)(C)CC3NC(=O)Cc2c(C)noc2C)cc1 (stereo not drawn),0.61% (inactive)
8,COc1ccc(CN2C/C(=C/c3ccccc3)N3C(=O)C[C@@H](c4ccccc4)N=C23)c(OC)c1,-7.12% (inactive)
9,COc1cccc(Cn2cc(COC(=O)Nc3ccc(F)cc3)nn2)c1,-1.49% (inactive)
10,C[C@H](C(=O)N(C)c1ccccc1)[C@@H](O)c1ccc2ccccc2c1,16.5% (active)
11,Cc1ccc(-n2c(COc3ccccc3)nnc2SCC(=O)Nc2ccc3c(c2)OCCO3)cc1,2.55% (inactive)
12,CC(C)CC1C(=O)N(Cc2cn(CC3CCCCC3)nn2)CCS(=O)(=O)N1Cc1ccc(-c2ccc(Cl)cc2)cc1 (stereo not drawn),1.82% (inactive)
13,CCCCNC(=O)C[C@H]1C[C@@]2(C(=O)OC)C(=C[C@H](COCc3ccccc3)O[C@@H]2C)N(Cc2ccc(Cl)cc2Cl)C1=O,2.69% (inactive)
14,O=C(Nc1ccccc1Cl)/C(Cl)=C(\Cl)S(=O)c1ccccc1 (stereo not drawn),12.4% (active)
15,O=C(CCCCCN1C(=O)C2C3C=CC(C3)C2C1=O)Nc1ccccc1 (stereo not drawn),4.2% (inactive)
16,O=C(NCc1ccc(Cl)cc1)C1CCCN(c2nc3ccccc3o2)C1 (stereo not drawn),1.63% (inactive)
17,COc1ccnc(NC(=S)N2CCN(c3ncc(C(F)(F)F)cc3Cl)CC2)c1,4.36% (inactive)
18,O=C(CNC(=O)c1ccc(Br)o1)NCC1CCCO1 (stereo not drawn),-1.19% (inactive)
19,O=[N+]([O-])c1cc(C(F)(F)F)ccc1NCCc1ccncc1,-0.57% (inactive)
20,COc1ccccc1C(=O)N1CCNC(=O)C1CC(=O)Nc1ccc(Cl)cc1 (stereo not drawn),7.83% (inactive)

row,Structure (SMILES),inhibition
1,C=CCN1C(=O)[C@H](CC(=O)NCCCN2CCCC2=O)[C@@]2(C(=O)OCC)CCCC=C12,-1.95% (inactive)
2,Cc1cccc(C(=O)Nc2c(-c3ccc(F)cc3)nc3ncccn23)c1,-270% (inactive)
3,O=C(CC(=O)N/N=C\c1cccc(Cl)c1Cl)NCc1ccccc1,-0.34% (inactive)
4,COC(=O)[C@@]12CCCCC3=C1N(CCC3)C(=O)[C@H]2CC(=O)NCc1cccc2ccccc12,3.71% (inactive)
5,COC(=O)c1cc(S(=O)(=O)N2CCN(C(=O)C3CCCO3)CC2)cn1C (stereo not drawn),0.5% (inactive)
6,CCC[C@H]1C(=O)CC[C@@]23CCCN2C(=O)CCC[C@@H]13,-1.51% (inactive)
7,Cc1cccc(N2C(=O)N3[C@H](c4ccc(F)cc4)[C@@H]4C(=O)N(C5CCCCC5)C(=O)[C@@H]4[C@]3(Cc3ccccc3)C2=O)c1,2.62% (inactive)
8,CCOC(=O)c1csc(NC(=O)C2CCCN(S(=O)(=O)c3ccc(Cl)s3)C2)n1 (stereo not drawn),6.52% (inactive)
9,CC(=O)N1CCc2cc(S(=O)(=O)NCCC(=O)N3CCCC3)ccc21,1.19% (inactive)
10,C=C(C)C#CC(Cc1ccccc1)N(CC1CC1)/C(N)=N/C(=O)OCc1ccccc1 (stereo not drawn),-163% (inactive)
11,O=C(CSc1ccccc1)Nc1cccc(S(=O)(=O)N2CCOCC2)c1,11.5% (active)
12,COCCCNC(=O)C1CC(=O)N(c2ccc(C)cc2)C1 (stereo not drawn),-0.12% (inactive)
13,C(=C\c1ccccc1)/CSc1nnc(-c2cccnc2)n1Cc1ccco1,-1.89% (inactive)
14,O=C1CC(c2ccc3c(c2)OCO3)N=C2N(CC3CC3)C/C(=C/c3ccccc3)N12 (stereo not drawn),-5.26% (inactive)
15,Nn1c(SCC(=O)Nc2ccc(S(N)(=O)=O)cc2)nnc1-c1n[nH]c2c1CCC2,3.04% (inactive)
16,COC(=O)[C@H](C(C)C)N(CCCc1cn(Cc2ccccc2)nn1)S(=O)(=O)c1ccc(F)cc1Br,0.35% (inactive)
17,COc1ccc(CC(N)c2csc(NC(=O)Nc3ccc(C(C)C)cc3)n2)cc1 (stereo not drawn),2.68% (inactive)
18,CN(C(N)=NC(=O)/C=C/c1ccccc1)C(C#Cc1ccccc1)Cc1ccccc1 (stereo not drawn),-3.61% (inactive)
19,O=C(Nc1cccc([N+](=O)[O-])c1)Nn1cnnc1,10.4% (active)
20,COc1ccc(C(CNC(=O)c2cc(S(=O)(=O)Nc3cccc(C)c3)ccc2C)N2CCCC2)cc1 (stereo not drawn),11% (active)

row,Structure (SMILES),inhibition
1,CNC(=O)C[C@H]1C(=O)N(c2ccc(OC)cc2)C[C@@H]1Cc1ccccc1,1.07% (inactive)
2,Cc1n[nH]c(=O)n1-c1ccc(Oc2ccccc2)cc1,-0.23% (inactive)
3,CN(CCO)c1cccc2c1S(=O)(=O)N(Cc1cn(Cc3ccc(C(F)(F)F)cc3)nn1)Cc1ccccc1O2,-12.9% (inactive)
4,O=C(NCCCN1CCCCC1)C1CC(=O)N(CCc2ccccc2)C1 (stereo not drawn),10% (active)
5,Cc1ccccc1CS(=O)(=O)Cc1ccc(C(=O)Nc2ccc(Cl)cc2)o1,-2.55% (inactive)
6,Nc1nnc(SCC(=O)OCc2ccc(Cl)c(Cl)c2)s1,10.9% (active)
7,O=C1CS(=O)CN1c1ccc(Oc2ccccc2)cc1 (stereo not drawn),12% (active)
8,CCOc1cc2[nH]c(=S)n(Cc3ccc(C(=O)N4CCN(C)CC4)cc3)c(=O)c2cc1OCC,-0.53% (inactive)
9,C[C@@H](NC(=O)c1ccccc1OCC(=O)Nc1ccc(I)cc1)C(=O)N(C)Cc1ccccc1,-0.29% (inactive)
10,CNC(=O)n1ccc(C(=O)N2CCCCC2)n1,9.53% (active)
11,COc1ccc(CCC(=O)OCC(=O)Nc2ccc(C)c(S(=O)(=O)N(C)C)c2)cc1,-0.79% (inactive)
12,CCC(=O)OCCCN1C(=O)CCC12CCC(c1ccccc1)CC2 (stereo not drawn),1.02% (inactive)
13,COc1ccc(NC(=O)CN2C(=O)C(c3ccccc3)=NC23CCCCCC3)cc1OC,1.88% (inactive)
14,O=C(NCCCN1CCCCCC1)C1CC(=O)N(C2CCCC2)C1 (stereo not drawn),-1.08% (inactive)
15,Cc1ccc(-n2c(SCC(=O)Nc3ccc(S(=O)(=O)Nc4nccs4)cc3)nnc2-c2cccnc2)cc1,6.23% (inactive)
16,CCc1ccccc1N(CC(=O)NCCSCc1ccco1)S(C)(=O)=O,-1.22% (inactive)
17,O=C(CN1CCCc2ccccc21)NCc1ccc(F)cc1,-1.61% (inactive)
18,Nn1c(SCC(=O)N2c3ccccc3Sc3ccccc32)nnc1-c1n[nH]c2c1CCC2,1.2% (inactive)
